Here are results for 13 compounds from PubChem BioAssay (NCATS).

For assay [1], the system named is Zika virus NS2B-NS3 protease. The assay can be described thus: Primary screen GU AMC qHTS for Zika virus inhibitors (AID 1347154).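 Note: 0% = no-inhibitor control and -100% = no-enzyme control; nearly all actives have a fitted effect of over 70% in size.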 An outline of the steps:
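Fluorogenic AMC-substrate cleavage by noncovalent NS2B-NS3 protease complex (25 nM, pH 8.0 Tris buffer with Tween 20) followed for 15 minutes at room temperature (~20% conversion). Percent inhibition from ex340/em450 signal change, fitted by 4-parameter Hill equation.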

A short description of assay [2]: Primary qHTS for small molecule stabilizers of the endoplasmic reticulum resident proteome: Secreted ER Calcium Modulated Protein (SERCaMP) assay (AID 1508630). Note: % is set by controls: 0 for no effect and ±100 for the full control effect. In a few lines: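 The SH-SY5Y reporter protocol was run at 3 concentrations up to 38.3 uM (primary) or 11 concentrations (follow-up): 16 h compound, 100 nM thapsigargin for 4 h, then extracellular luciferase luminescence.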
For orientation: In qHTS, concentration-response curves come from the screen itself.

For assay [3], the target named is Glucocorticoid receptor (Homo sapiens) (UniProt P04150). In words: GR-GFP Redistribution (AID 450;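 active = compounds whose dose series gives a full or clear partial fitted curve of increased nuclear translocation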; note: potency is the fitted concentration of half-maximal effect). The settings on record: U2OS GR-GFP nuclear translocation, laser cytometry, 2 h.
Assay [4] shares this target. In words: GR-EFC Redistribution (AID 451; calls by dose curve; note: potency is the fitted concentration of half-maximal effect). Particulars: CHO-K1 GR-EFC translocation, beta-gal luminescence, 2 h. An outline of the steps:
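Translocation of GR-ED fusion to nuclear EA restores b-gal, read by luminescence after 1 h room-temperature detection. Engineered CHO-K1 biosensor cells, 1,000/well, exposed 2 h at 37 C to titrations up to 46 uM final.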

Assay [5] has as its target Mitogen-activated protein kinase 10 (Mus musculus) (UniProt Q61831). In words: JNK3 AlphaScreen Assay (AID 530; active = well fitted curve in either direction with a large enough effect, not every such curve was filed as active;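 note: kinase came from lysate of stimulated human HepG2 cells; signal reports phosphorylation of biotinylated GST-cJun 1-79 at Ser73 with 10 µM ATP; % is set by controls: 0 for no effect and ±100 for the full control effect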). In a few lines: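 qHTS titrations with 15 min compound pre-incubation before adding ATP (10 uM final). Read-out: AlphaScreen of Ser73-phosphorylated biotin-GST-cJun using HepG2 lysate JNK3 activated by IL-1β and TNFα.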
(In general: In Alpha technology, singlet oxygen from a donor bead excites a nearby acceptor bead.)

The target of assay [6] is 3',5'-cyclic-AMP phosphodiesterase 4B (Homo sapiens) (UniProt Q07343). In words: qHTS Assay for Inhibitors of PDE-IV (AID 607; active = well fitted activation curve with a large enough effect in the main read-out, with a control signal flat, not every such curve was filed as active; note: % of control where 0% means no effect). In a few lines:
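ACTOne HEK293 cells carry a modified cAMP-gated CNG channel and express endogenous PDE4; plated 1000 cells/well, compounds up to 22.9 uM final. Membrane-potential dye fluorescence (ex 535/em 590) was read; parental cells received 10 uM forskolin + 100 uM RO 20-1724.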

Assay [7] addresses DNA dC->dU-editing enzyme APOBEC-3G (Homo sapiens) (UniProt Q9HC16). In words: qHTS for inhibitors of Vif-A3G interactions: Validation (AID 588379). Note: 0% is about no effect. In a few lines: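 Yellow fluorescence (Ex 488, Em 500-530) of Vif-coexpressing HeLa A3G-eYFP cells, scanned by Acumen cytometer, reports blocked A3G degradation. Cells plated at 700/well overnight at 37 deg C before compound addition, then a further overnight compound incubation at 37 deg C.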

The test system of assay [8] is Zika virus NS2B-NS3 protease (linked construct). In words: Primary screen NINDS Rhodamine qHTS for Zika virus inhibitors (AID 1347160). Note: % is set by controls: 0 for no effect and ±100 for the full control effect; nearly all actives have a fitted effect of over 55% in size. An outline of the steps:
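Aprotinin served as in-plate control. Conditions: 25 nM linked NS2B-NS3, pH 8.0 Tris buffer, titrated compounds, 15 min preincubation and 15 min reaction with 1.5 microM Rhod110 substrate at room temperature.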

Assay [9] in a line: OV-KATE Cancer Cell Toxicity qHTS against the NCATS CANVASS Library (AID 1347345). Note: % is set by controls: 0 for no effect and ±100 for the full control effect. An outline of the steps: (§1)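 Viability was assessed by adding CellTiter-Glo reagent to treated cultures and reading luminescence after 15min at room temperature. Treatment lasted 72 h at 37 degrees C/5% CO2, using an 11-point series on 1000 cells/well.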
A short description of assay [10]: HPAF-II Cancer Cell Toxicity qHTS against the NCATS CANVASS Library (AID 1347346). Note: % is set by controls: 0 for no effect and ±100 for the full control effect; nearly all actives have a fitted effect of over 55% in size. In a few lines: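 First, HPAF-II cells are plated (1000 cells/well) and held 4 h at 37 degrees C. Next, compounds are pin-transferred as an 11-point series. After 72 h, CellTiter-Glo is added and luminescence measured.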
Assay [11] in a line: OV-SAHO Cancer Cell Toxicity qHTS against the NCATS CANVASS Library (AID 1347348). Note: % is set by controls: 0 for no effect and ±100 for the full control effect; nearly all actives have a fitted effect of over 55% in size. An outline of the steps: as §1
The nature of assay [12]: HEK293 24hr Apoptosis Induction qHTS against the NCATS CANVASS Library (AID 1347359). Note: 0% is about no effect. An outline of the steps:
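Caspase-3/7 activation measured as luminescence from the DEVD-based Caspase-Glo reagent, 15 min at room temperature, following 24-hour compound treatment of HEK293 cells.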

Assay [13] can be described thus: HEK293 12hr Apoptosis Induction qHTS against the NCATS CANVASS Library (AID 1347361). Note: 0% is about no effect. In a few lines:
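Read-out: Caspase-Glo 3/7 luminescence (DEVD substrate), 15 min RT. Preceded by 12 h compound exposure of HEK293, 500 cells/well, 11-pt qHTS titration; doxorubicin titration as control.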

Assay [14] concerns NAD(P)H diaphorase (Clostridium kluyveri). In words: Diaphorse counterscreen qHTS: Assay Interference Panel against the NCATS CANVASS Library (AID 1347362). Note: 0% is about no effect. In a few lines: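 Counterscreen for coupling-enzyme interference: resorufin fluorescence from resazurin/NADH turnover, read after 5 min at room temperature. Compounds were tested over an 11-point series after 15 min dark preincubation with diaphorase in PBS-Tween.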
(Counterscreens check selectivity or assay interference.)

In assay [15] the target is Luciferin 4-monooxygenase (Photinus pyralis) (UniProt P08659). In words: Firefly luciferase counterscreen qHTS: Assay Interference Panel against the NCATS CANVASS Library (AID 1347363). Note: 0% is about no effect. An outline of the steps:
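Luminescence inhibition readout: compounds (11-point qHTS) sat 15 min at room temperature with substrate mix (0.013 mM luciferin and ATP), then firefly luciferase was added and signal read 5 min later.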

Assay [16] has as its target Nuclear receptor subfamily 1 group I member 3 (Homo sapiens) (UniProt Q14994). In words: qHTS for Constitutive Androstane Receptor (CAR) Agonist screened against the NCATS CANVASS Library (AID 1347373).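 Note: every well also contained 1.5 µM PK11195 alongside the test compound; 0% is about no effect.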 An outline of the steps:
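Cells were plated and allowed to attach for 4hr, then dosed with compound in an 11-point series alongside 1.5uM PK11195. After 24hr at 37C, viability was measured fluorometrically and CAR-driven CYP2B6 reporter luminescence was recorded.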

A short description of assay [17]: 10-beta competent E. coli microbial cell viability qHTS against the NCATS CANVASS Library (AID 1347376). Note: 0% is about no effect. An outline of the steps:
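Bacterial suspension diluted to 0.2 OD was dosed with compounds, 11-point series, then held overnight at 37C. BacTiter-Glo reagent was added, and after 20 min at room temperature ATP-dependent luminescence was measured.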

A short description of assay [18]: qHTS for H2AX Agonists against the NCATS CANVASS Library (AID 1347378). Note: 0% is about no effect. In a few lines:
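CHO-K1 cells were plated overnight at 37C, then exposed to compounds (concentration series, 0.76% DMSO final) for 3 hr at 37C. Lysates received Eu-cryptate anti-pH2AX (S139) and d2 anti-H2AX antibodies; after 24 hr at room temperature, TR-FRET 665/620 nm ratio was read.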

The nature of assay [19]: Inflammasome Signaling qHTS Counterscreen: IL-1-beta AlphaLISA counterscreen against the NCATS CANVASS Library (AID 1347381).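 Note: cell-free check with purified IL-1β in medium and no THP-1 cells; 0% is about no effect.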 An outline of the steps:
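Purified IL-1-beta (4 pg/well) + compound, 11-pt conc. series; acceptor beads 6 ug/mL + biotin-Ab 0.6 nM final, 1 h RT; SA-donor 24 ug/ml final, 30 min dark RT; read ex 680/em 615.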

Assay [20] in a line: qHTS Assay for Lipid Storage Modulators (AID 1519; calls by dose curve; for activity change, negative = inhibition: % is set by controls: 0 for no effect and ±100 for the full control effect). The settings on record: Drosophila S3 cells, BODIPY lipid droplet/cell ratio, laser cytometry, cells loaded with oleic acid; for activity change, negative = inhibition: at 57.5 µM (top of the series). In a few lines: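 Cells seeded at 5,000 per well were treated with compounds over a concentration series and loaded with oleic acid (400 uM, as added). Lipid droplet fluorescence (488 nm excitation, 500-530 nm channel) was read by laser-scanning cytometry and normalized to 20 uM Triacsin C.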

Where [21] appears, read: measured here: cell count channel max response.
Setting [22] is: measured here: lipid channel max response.

Records with an inconclusive call do not appear. Activity calls are given as the source filed them. Unless noted, calls come from the whole dose curve; as a rule, active = well fitted curve in the direction sought with a large enough effect; inconclusive = small, poorly fitted or top-dose-only effect, or another doubt; inactive = no such curve, though single readings can be large; an effect the other way counts as inactive or inconclusive.

Chain of DNA dC->dU-editing enzyme APOBEC-3G (Homo sapiens) (Q9HC16 whole entry, looked up): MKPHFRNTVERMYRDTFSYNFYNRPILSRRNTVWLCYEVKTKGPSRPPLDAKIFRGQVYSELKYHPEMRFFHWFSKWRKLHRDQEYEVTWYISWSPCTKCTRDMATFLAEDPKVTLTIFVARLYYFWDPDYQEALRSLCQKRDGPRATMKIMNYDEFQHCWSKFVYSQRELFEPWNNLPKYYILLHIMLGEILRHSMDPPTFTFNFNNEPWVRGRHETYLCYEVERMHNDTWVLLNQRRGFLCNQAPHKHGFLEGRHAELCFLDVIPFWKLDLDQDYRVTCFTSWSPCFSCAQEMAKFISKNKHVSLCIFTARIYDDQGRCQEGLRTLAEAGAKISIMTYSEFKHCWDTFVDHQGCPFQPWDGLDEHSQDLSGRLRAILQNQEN
Chain of 3',5'-cyclic-AMP phosphodiesterase 4B (Homo sapiens) (Q07343 whole entry, looked up): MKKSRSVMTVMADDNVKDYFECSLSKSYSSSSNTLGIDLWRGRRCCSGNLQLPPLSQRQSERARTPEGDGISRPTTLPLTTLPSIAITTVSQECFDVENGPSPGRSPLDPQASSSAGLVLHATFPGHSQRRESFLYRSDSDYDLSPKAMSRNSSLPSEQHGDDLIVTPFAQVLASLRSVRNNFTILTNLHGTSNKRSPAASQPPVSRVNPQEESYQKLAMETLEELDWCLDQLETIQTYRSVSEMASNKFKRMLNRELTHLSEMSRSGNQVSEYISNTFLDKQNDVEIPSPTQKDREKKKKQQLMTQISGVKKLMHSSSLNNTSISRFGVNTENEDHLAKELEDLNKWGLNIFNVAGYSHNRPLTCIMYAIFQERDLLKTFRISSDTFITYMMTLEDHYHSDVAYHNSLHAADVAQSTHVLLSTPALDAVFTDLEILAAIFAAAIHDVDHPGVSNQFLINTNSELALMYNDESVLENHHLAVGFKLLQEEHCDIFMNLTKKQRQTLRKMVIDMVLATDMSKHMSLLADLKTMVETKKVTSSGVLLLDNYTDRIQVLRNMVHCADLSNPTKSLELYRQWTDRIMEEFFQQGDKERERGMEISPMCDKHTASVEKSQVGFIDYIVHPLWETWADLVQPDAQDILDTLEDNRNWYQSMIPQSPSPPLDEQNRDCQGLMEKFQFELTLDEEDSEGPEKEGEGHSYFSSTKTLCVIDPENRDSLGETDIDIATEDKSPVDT
Chain of Glucocorticoid receptor (Homo sapiens) (P04150 whole entry, looked up): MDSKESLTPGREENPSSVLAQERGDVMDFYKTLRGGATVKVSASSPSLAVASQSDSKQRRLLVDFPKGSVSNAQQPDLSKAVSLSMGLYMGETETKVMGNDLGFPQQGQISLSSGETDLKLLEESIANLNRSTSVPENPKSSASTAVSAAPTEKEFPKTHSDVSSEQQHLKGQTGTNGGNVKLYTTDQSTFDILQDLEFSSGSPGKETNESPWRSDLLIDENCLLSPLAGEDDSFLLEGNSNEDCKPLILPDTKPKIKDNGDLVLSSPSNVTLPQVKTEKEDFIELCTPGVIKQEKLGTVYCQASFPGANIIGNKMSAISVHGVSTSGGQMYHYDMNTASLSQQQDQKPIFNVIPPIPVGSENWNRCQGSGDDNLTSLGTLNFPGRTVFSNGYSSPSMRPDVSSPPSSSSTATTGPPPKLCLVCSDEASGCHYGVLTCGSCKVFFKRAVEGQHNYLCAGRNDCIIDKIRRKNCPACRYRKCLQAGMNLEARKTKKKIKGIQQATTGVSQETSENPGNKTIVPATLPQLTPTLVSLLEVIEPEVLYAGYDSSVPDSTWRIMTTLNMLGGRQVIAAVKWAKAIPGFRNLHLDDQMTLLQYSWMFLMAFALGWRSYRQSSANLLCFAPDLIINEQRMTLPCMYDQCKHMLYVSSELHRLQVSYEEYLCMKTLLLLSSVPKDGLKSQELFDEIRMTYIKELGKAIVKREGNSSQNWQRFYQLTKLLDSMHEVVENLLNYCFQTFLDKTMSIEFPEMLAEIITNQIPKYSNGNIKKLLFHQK
Chain of Nuclear receptor subfamily 1 group I member 3 (Homo sapiens) (Q14994 whole entry, looked up): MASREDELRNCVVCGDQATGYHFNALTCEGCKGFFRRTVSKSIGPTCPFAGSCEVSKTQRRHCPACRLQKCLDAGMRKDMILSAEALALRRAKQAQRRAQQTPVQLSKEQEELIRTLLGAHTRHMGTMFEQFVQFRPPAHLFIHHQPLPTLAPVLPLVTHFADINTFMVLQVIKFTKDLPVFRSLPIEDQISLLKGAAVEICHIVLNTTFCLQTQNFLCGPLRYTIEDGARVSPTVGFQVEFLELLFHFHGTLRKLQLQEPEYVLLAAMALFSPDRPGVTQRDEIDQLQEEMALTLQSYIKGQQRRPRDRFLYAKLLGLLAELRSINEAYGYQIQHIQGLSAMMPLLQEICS
Chain of Luciferin 4-monooxygenase (Photinus pyralis) (P08659 whole entry, looked up): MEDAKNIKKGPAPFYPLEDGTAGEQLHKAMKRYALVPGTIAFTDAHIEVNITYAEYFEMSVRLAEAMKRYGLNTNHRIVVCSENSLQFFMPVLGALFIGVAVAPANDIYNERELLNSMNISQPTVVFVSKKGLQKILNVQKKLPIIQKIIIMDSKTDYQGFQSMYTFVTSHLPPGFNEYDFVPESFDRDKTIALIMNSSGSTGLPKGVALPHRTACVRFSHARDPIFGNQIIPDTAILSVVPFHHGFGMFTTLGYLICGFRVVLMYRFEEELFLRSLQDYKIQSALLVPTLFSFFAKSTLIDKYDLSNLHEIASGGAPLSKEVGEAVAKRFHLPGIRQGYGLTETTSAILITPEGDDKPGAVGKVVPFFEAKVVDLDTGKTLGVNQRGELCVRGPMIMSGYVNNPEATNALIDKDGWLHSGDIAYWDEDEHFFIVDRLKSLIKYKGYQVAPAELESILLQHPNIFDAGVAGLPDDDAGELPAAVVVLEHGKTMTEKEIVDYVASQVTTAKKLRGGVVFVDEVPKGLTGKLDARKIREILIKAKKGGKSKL

Take `CC(C)[C@@]1(NC(=O)[C@H]2CC3c4cccc5[nH]cc(c45)C[C@H]3N(C)C2)O[C@@]2(O)C3CCCN3C(=O)[C@@H](Cc3ccccc3)N2C1=O` (stereo partly drawn): the Potency result in assay [1] was “inactive”.
For the compound `Cc1ccc2cc3c(ccc4ccccc43)c3c2c1CC3`, the Potency result in [1] and in assay [2] was “inactive” each time.
Turning to `Oc1ccc2c3c1O[C@H]1c4c(c5ccccc5n4Cc4ccccc4)C[C@]4(O)[C@H](C2)N(CC2CC2)CC[C@@]314`, the Potency in [3] and in assay [4] was > 46 µM (inactive) each time. For the same compound, the compound was classed as inactive in assay [5]. Besides, the Potency result in assay [6], in assay [7] and in [1] was “inactive” throughout.
On to `CC(=O)N[C@H]1CCN2CCC[C@H]12`, for which the Potency result in [8], in assay [9], in [10], in [11], in assay [12] and in assay [13] was “inactive” throughout. Further, the Potency entry in [18] was “inactive”. The call in [14], in assay [15], in [16], in assay [17] and in [19] was inactive.
With `CC(C)(O)[C@H]1O[C@@H]2CC[C@]3(C)[C@@]4(C)c5[nH]c6ccccc6c5C[C@@H]4CC[C@]3(O)C2=CC1=O`, the values for the Potency in assay [3] and in [4] were 6.76e-05 µM (active) and > 46 µM (inactive), respectively. The Potency entry in assay [7] and in assay [1] was “inactive” in each case.
In the case of `CCOC(=O)c1ncn2c1CN(C)C(=O)c1cc(N=[N+]=[N-])ccc1-2`, the Potency entry in assay [1] and in assay [2] was “inactive” throughout.
Take `N[C@H](C(=O)O)c1cc(=O)[nH]o1`: the Potency in [3] and in [4] was > 46 µM (inactive) in each case. Further, the outcome in assay [5] was inactive. The Potency entry in assay [6], in assay [7] and in assay [1] was “inactive” throughout. Further, the activity change, negative = inhibition in assay [20] was 3.47% (inactive). Besides, the max response in assay [20] (setting [21]) is -3.07%; in [20] (setting [22]) it was -3.59%.
Consider `CC(C)(c1ccc(OC[C@@H]2CO2)cc1)c1ccc(OC[C@H]2CO2)cc1`, for which the Potency in assay [3] and in assay [4] was > 46 µM (inactive) each time. In assay [20], the activity change, negative = inhibition was 4.02% (inactive). Also, the max response in [20] (setting [21]) came to 20.1%; in [20] (setting [22]) it was 20.3%. The Potency result in assay [7] and in assay [1] was “inactive” each time.
On to `C(=C/c1ccccc1)/CN1CCN(CCOC(c2ccccc2)c2ccccc2)CC1`, for which the Potency in assay [3] and in [4] was > 46 µM (inactive) each time. For the same compound, the call in assay [5] was inactive. Besides, the Potency result in [7] and in assay [1] was “inactive” in each case.
For the compound `CO[C@@H](/C=C/CC/C=C/C(=O)O)[C@@H](O)[C@H](C)[C@@H](O)/C(C)=C/[C@H](C)C(=O)CCCC1CC(=O)NC(=O)C1`, the Potency result in assay [8], in assay [9], in assay [10], in assay [11], in assay [12] and in assay [13] was “inactive” each time. For the same compound, in assay [18], the Potency entry was “inactive”. For the same compound, the call in assay [14], in assay [15], in [16], in assay [17] and in assay [19] was inactive.
With `Oc1ccc2c3c1O[C@H]1c4oc5ccccc5c4C[C@]4(O)[C@H](C2)N(CC2CC2)CC[C@@]314`, the Potency in assay [3] and in assay [4] was > 46 µM (inactive) in each case. Further, the compound was classed as inactive in [5]. Also, the Potency entry in [6], in assay [7] and in assay [1] was “inactive” throughout.
As for `O=C1Nc2ccccc2C2(CCN(CCc3ccc(C(F)(F)F)cc3)CC2)O1`, the Potency result in assay [1] was “inactive”.
As for `O[C@@H](Cc1ccncc1)C(Cl)(Cl)Cl`, the Potency in assay [3] and in assay [4] was > 46 µM (inactive) throughout. Moreover, the call in assay [5] was inactive. For the same compound, the Potency result in [6], in [7] and in [1] was “inactive” in each case.
